# Test results reported in the supplement of paper PMC7724964.
# T1: DYNLL2 1-89 Dynein_light (domain begin residue: 1, domain end residue: 89), Q96FJ2
# T1 chain: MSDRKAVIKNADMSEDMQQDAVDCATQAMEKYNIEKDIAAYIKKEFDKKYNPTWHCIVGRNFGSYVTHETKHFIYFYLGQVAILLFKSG
# T2: EEF1A1 244-333 GTP_EFTU_D2 (domain begin residue: 244, domain end residue: 333), P68104
# T2 chain: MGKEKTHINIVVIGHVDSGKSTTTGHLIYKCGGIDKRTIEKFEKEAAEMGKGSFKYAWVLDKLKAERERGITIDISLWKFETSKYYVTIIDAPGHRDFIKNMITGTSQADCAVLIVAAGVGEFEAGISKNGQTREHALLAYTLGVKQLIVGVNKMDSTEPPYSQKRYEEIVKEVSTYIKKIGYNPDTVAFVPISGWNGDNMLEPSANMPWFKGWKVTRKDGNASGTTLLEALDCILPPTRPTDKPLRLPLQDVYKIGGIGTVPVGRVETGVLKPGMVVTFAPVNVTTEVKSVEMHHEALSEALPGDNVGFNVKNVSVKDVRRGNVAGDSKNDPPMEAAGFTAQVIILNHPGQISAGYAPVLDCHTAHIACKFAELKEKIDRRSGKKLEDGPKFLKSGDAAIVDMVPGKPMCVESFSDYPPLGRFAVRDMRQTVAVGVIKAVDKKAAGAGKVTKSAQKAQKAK
# T3: EEF1A2 240-332 GTP_EFTU_D2 (domain begin residue: 240, domain end residue: 332), Q05639
# T3 chain: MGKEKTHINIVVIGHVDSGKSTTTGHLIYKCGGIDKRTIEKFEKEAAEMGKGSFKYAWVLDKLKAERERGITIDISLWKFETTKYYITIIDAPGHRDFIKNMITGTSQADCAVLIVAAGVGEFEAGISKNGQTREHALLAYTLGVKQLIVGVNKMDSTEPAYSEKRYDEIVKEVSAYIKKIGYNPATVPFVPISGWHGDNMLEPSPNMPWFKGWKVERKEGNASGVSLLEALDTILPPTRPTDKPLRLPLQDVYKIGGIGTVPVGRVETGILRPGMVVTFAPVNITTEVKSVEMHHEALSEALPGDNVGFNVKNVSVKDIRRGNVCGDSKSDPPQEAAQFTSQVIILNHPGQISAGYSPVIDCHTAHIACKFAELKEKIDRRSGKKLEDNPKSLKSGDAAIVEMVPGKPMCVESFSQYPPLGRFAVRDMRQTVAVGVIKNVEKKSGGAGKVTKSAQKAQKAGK
# Target: DYNLL1 1-89 Dynein_light (domain begin residue: 1, domain end residue: 89), P63167
# Sequence (P63167 whole entry): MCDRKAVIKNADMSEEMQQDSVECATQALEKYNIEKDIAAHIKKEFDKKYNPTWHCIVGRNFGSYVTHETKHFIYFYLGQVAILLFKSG
# Test: phage ELISA signal ratio (GST-PRM binding over GST background); higher = stronger binding of peptide-phage to the PRM
# Procedure, shortened: (§1)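 Five rounds of selection were carried out against human peptide recognition domains fused to the C-terminus of glutathione S-transferase (GST) and expressed in 96-well plates. The M13 phage library presented randomized hexadecapeptides, cysteine-free and glycine-flanked, on the gene-8 major coat protein. For each value, the phage ELISA signal on the GST-domain fusion was divided by the signal on GST alone.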
row,Binder,phage ELISA signal ratio
1,VTVGTQWDGFHVDAPI,19.6
2,SQTPDEWDWQPGAWIT,19.7
3,EMWTQTTSYDFLQMQG,20.7
4,TQTEYWVIDMPDWMTI,21.2
5,TQTEEYMQMLWPYQDV,21.3
6,TQTGESEMYFWNHMPK,22.7
7,GTQTDDTMVYFPREQR,22.8
8,SQTEPMPLWSRDAEVT,23.1
9,VQTDWMDWWMPDPFNA,23.6
10,SPTEWVWNWGENAQML,24.1
11,TQTLAWDWYYEFPEMI,24.5
12,TQTDLMGDHWPQHKMT,24.5
13,TQTDMNFWHSPWVELV,24.8
14,TQTEDWPQRESQPNWM,25.2
15,TQTDAWEMTMLAQQAV,25.2
16,LREMGTQTGEMITDYV,25.8
17,TQTEPAWGETGEMTAI,26
18,MSLGTQTDWQEPMWWL,26.8
19,KDFGTQVDFDILHEEE,27.5
20,SQTDWYDELFSQLVVT,27.9
21,TQTPYDWLYPAATYLT,28
22,TQTEFPWEDARLPKQE,28.7
23,SQTDPTYWFPWEDKWN,28.8
24,ISVGTQTDWTEPPQMG,29.1
25,MATQTDWNWGFLQEME,29.1
26,TQTDESMWLWHWPEDH,29.4
27,TQTEWLWNWGESAHML,29.8
28,VDMGTQTEASLLRYSV,33.5

# Target: T1, DYNLL2 1-89 Dynein_light (domain begin …
# Test: as above
# Procedure, shortened: as §1
row,Binder,phage ELISA signal ratio
1,QQTDDWHVAETGIWLA,13.9
2,AMVQTEDDWEMMWEQL,17.6
3,GTQTDEIFYLREYKSM,19.2
4,VQTEAWWPLQTPAWMV,19.7
5,TMTPWDWPIYQGESEH,25.7
6,TQFGETWVNWIPLTIT,25.9
7,TQTEPYKHQDQAHTRG,26.1
8,WTQTMNNITPWIEGIA,26.2
9,TQTMSWTGEKPQQWEM,27
10,TEMYEWMADATTNTMW,28
11,DIFPTYQHFMQQYSSE,30.3
12,MEMGTQTYKWQEWAFV,31.3
13,TMTDATLFEVPSYWIT,31.9
14,TQVWPDDWWALGNYYE,32
15,GQTEFVYKQMPVSGAR,33
16,ETQTPEWMGWLMESAI,34.3
17,SSTTGDDVLNSLTEMP,34.4
18,STQTDSNWKMMPDGTV,34.5
19,TQTGFGQAHMETPHSL,35.8
20,VDQASQTWVWWAGQAY,35.9
21,TQTDVISWQEFIFMRP,36.2
22,TQTLILDMDNMKFMTT,36.6
23,VQTIGTWEWDHVPVEV,41

# Target: T2, EEF1A1 244-333 GTP_EFTU_D2 (domain …
# Test: as above
# Procedure, shortened: as §1
row,Binder,phage ELISA signal ratio
1,ATPPQLTAHPNFMMWF,8.96

# Target: T3, EEF1A2 240-332 GTP_EFTU_D2 (domain …
# Test: as above
# Procedure, shortened: as §1
row,Binder,phage ELISA signal ratio
1,HWWQDNQGYVWFQVEQ,5.34
2,SDHTHWQLIQWDGWML,11.6
3,PWGPYQSFSELDIKHE,17.3

# Target: EGFR 334-495 Recep_L_domain (domain begin residue: 334, domain end residue: 495), P00533
# Test: as above
# Procedure, shortened: as §1
row,Binder,phage ELISA signal ratio
1,QWDFSQMTWWPIEEWK,13.3
2,EFFIPKEFYWDRVQDV,26.6
